This is a sample that favours compounds with a hit; in the whole collection about 2.1% have one here.
p53 PUMA act – mutant p53 pathway re-activators, primary screen, cell-based, SW480, luciferase, single point, HTS. SW480 PUMA-promoter luciferase, p53 mutant reactivation. activation, % at 9.98 µM. 28,000 tested, 1.5% active; in the data active means activation above about 52%; inconclusive means no clear call, values can overlap the other calls
ID4 SMM – binders of human ID4 protein, primary screen, biochemical, small molecule microarray, single point; DNA-binding protein inhibitor ID-4 (Homo sapiens), P47928; Flag-ID4 binding, fluorescence F/B; calls only; 31,000 tested, 1.2% active; AID 624137, 2012; call rule not given here;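 further: a binder raises fluorescence above local background on the spot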
Target sequence (P47928 whole entry, looked up): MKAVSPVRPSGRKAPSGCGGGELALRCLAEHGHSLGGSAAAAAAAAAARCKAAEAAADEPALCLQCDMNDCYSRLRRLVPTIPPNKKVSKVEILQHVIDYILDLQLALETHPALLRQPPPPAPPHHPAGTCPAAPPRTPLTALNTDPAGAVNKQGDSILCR
Of the large screens only hits and unclear results are named; the others gave an inactive call.

N#Cc1cc2c(nc1SCC(=O)Nc1cc(C(F)(F)F)ccc1Cl)CCCCC2	none
Cc1cc(C)nc(SC(C)C(=O)Nc2ccc(Cl)c(Cl)c2)n1 (stereo unspecified)	none
CC(=O)c1ccc(NC(=O)CSc2nc3ccc(NC(=O)c4ccccc4Cl)cc3s2)cc1	p53 PUMA act 80.7
O=C(CSc1nnc(-c2ccncc2)n1-c1ccc(Cl)cc1)Nc1ccc2cn[nH]c2c1	none
COc1ccc(NC(=O)c2ccco2)c(NC(=O)CSc2ccc(Cl)cc2)c1	none
CSc1ccccc1NC(=O)CSc1nccn1C	none
Cc1cc(C)c(C)c(Oc2coc3cc(OC(=O)CCN4C(=O)c5ccccc5C4=O)ccc3c2=O)c1	none
COc1ccc(-c2cc(=O)c3ccccc3o2)cc1	none
C[C@H]1CN([C@@H](C)CO)C(=O)c2cc(C3=CCCCC3)cnc2O[C@@H]1CN(C)Cc1ccccc1	none (no result: p53 PUMA act)
COc1ccc(CN(C)C[C@H]2Oc3ccc(NC(=O)CCC(F)(F)F)cc3C(=O)N([C@H](C)CO)C[C@H]2C)cc1	none
Cc1noc(C)c1NC(=O)N(C)C[C@@H]1OCCCC[C@@H](C)Oc2ccc(NS(C)(=O)=O)cc2C(=O)N([C@H](C)CO)C[C@H]1C	none
CNC[C@@H]1Oc2ccc(NC(=O)CCN3CCOCC3)cc2CC(=O)N([C@H](C)CO)C[C@H]1C	none
c1ccc(OCc2nc3ccccc3n2Cc2ccccn2)cc1	p53 PUMA act 59.0
COc1ccc(-c2cnc3c(c2)C(=O)N([C@H](C)CO)C[C@H](C)[C@@H](CN(C)C(=O)Cc2ccncc2)O3)cc1	none (no result: ID4 SMM)
Cc1cc(C)nc(NS(=O)(=O)c2ccc(NC(=O)c3ccc(C(=O)c4ccccc4)cc3)cc2)n1	ID4 SMM active
Cc1cc(Oc2ccccc2)nc(SCC(=O)Nc2ccc(Cl)cc2Cl)n1	none
COc1ccc(CC(=O)n2nc(-c3ccc(Cl)cc3)nc2NCc2ccco2)cc1OC	p53 PUMA act 109.9
CC1(C)Cc2c(c(N3CCOCC3)nc3sc(C(=O)O)cc23)CO1	none
C[C@@H]1CN([C@H](C)CO)C(=O)c2cc(NC(=O)Nc3ccccc3)ccc2O[C@@H](C)CCCCO[C@@H]1CN(C)C	none
C[C@@H]1CN([C@H](C)CO)C(=O)c2cccc(NC(=O)c3ccncc3)c2O[C@@H]1CN(C)Cc1ccc(Cl)c(Cl)c1	none
CS(=O)(=O)N(CC(=O)Nc1ccc(Oc2ccccc2)cc1)c1cc(Cl)c(Cl)cc1Cl	none
Cc1ccc2nc(-c3ccc(NC(=O)CSc4nnc(C)s4)cc3)sc2c1	none
O=C(COc1ccc2ccccc2c1Br)NCc1cccnc1	none
COc1ccc2c(=O)cc(-c3ccccc3)oc2c1	p53 PUMA act 80.9 (no result: ID4 SMM)
Nc1nc(CSc2ccccn2)nc(Nc2ccccc2)n1	p53 PUMA act 88.9
C/C(=C\CC[C@@H](C)[C@H]1CC(OC2OCC(O)C(O)C2O)[C@@]2(C)C3CC[C@H]4C(C)(C)[C@@H](O[C@@H]5OC(CO)C(O)C(O)C5OC5OC(CO)C(O)C(O)C5O)CC[C@@]45C[C@@]35CC(O)[C@]12C)C(=O)OC1OC(CO)C(O)C(O)C1O (stereo partly specified)	none
CCN1C(=O)c2cccc3c(S(=O)(=O)N4CCCC4C(=O)O)ccc1c23 (stereo unspecified)	ID4 SMM active
C[C@H](CO)N1C[C@H](C)[C@@H](CN(C)Cc2ccc(Cl)c(Cl)c2)Oc2ccc(NC(=O)C3CC3)cc2C1=O	none
O=C(C[C@H]1CC[C@@H](NC(=O)C2CCOCC2)[C@@H](CO)O1)NCC1CCCCC1	none (no result: p53 PUMA act)
CC(=O)c1ccc(NC(=O)CSc2nccn2C)cc1	p53 PUMA act 92.6
CCc1ccc(OCC(=O)Nc2ccccc2C(=O)OC)c(Br)c1	p53 PUMA act 58.7
COc1ccc(S(=O)(=O)Nc2ccc3c(c2)CC(=O)N([C@H](C)CO)C[C@H](C)[C@@H](CN(C)CC2CC2)O3)cc1	none
c1ccc(CSc2nnc3n(CCOc4ccccc4)c4ccccc4n23)cc1	none
COc1ccc(OC)c(NC(=O)CCn2cnc3ccccc3c2=O)c1	none
Cc1ccnc(SCC(=O)Nc2ccc(Cl)cc2Cl)n1	p53 PUMA act 52.2
O=C1c2cccc3cccc(c23)C(=O)N1CC1CCN(CC(O)COc2c(F)cc(Br)cc2F)CC1 (stereo unspecified)	none
CC(=O)c1ccc(NC(=O)CSc2nc(C)cc(C)c2C#N)cc1	p53 PUMA act 140.1
Cc1ccc2nc(-c3ccc(NC(=O)CS(=O)(=O)Cc4ccccc4)cc3)sc2c1	p53 PUMA act 75.3
CCCN(C)C[C@@H]1Oc2ncc(-c3cccnc3)cc2C(=O)N([C@H](C)CO)C[C@H]1C	none (no result: p53 PUMA act)
CCC(C)C1NC(=O)c2c1n(C)c1ccccc1c2=O (stereo unspecified)	none
Cc1ccc(S(=O)(=O)NCCC(=O)Oc2ccc3c(=O)c(-c4ccc(F)cc4)coc3c2)cc1	p53 PUMA act 104.7
Cc1ccc([N+](=O)[O-])cc1NC(=O)c1ccc(NC(=O)C2(c3ccccc3)CCOCC2)cc1	none
C[C@H](CO)N1C[C@H](C)[C@@H](CN(C)Cc2ccccc2F)Oc2ncc(C3=CCCCC3)cc2C1=O	none (no result: p53 PUMA act)
CNC[C@@H]1Oc2ccc(NC(=O)Nc3c(C)noc3C)cc2CC(=O)N([C@@H](C)CO)C[C@@H]1C	none
C[C@@H]1CN([C@H](C)CO)C(=O)c2cc(NS(C)(=O)=O)ccc2O[C@@H](C)CCCCO[C@H]1CN(C)S(=O)(=O)c1cccs1	none
Cc1ccnc(SCC(=O)Nc2cccc(Cl)c2)n1	none
COc1ccc(NC(=O)N(C)C[C@@H]2Oc3ccc(NC(=O)NC(C)C)cc3C(=O)N([C@H](C)CO)C[C@@H]2C)cc1	none (no result: ID4 SMM)
CNC[C@H]1Oc2ccc(NC(=O)c3ccncc3)cc2CC(=O)N([C@H](C)CO)C[C@@H]1C	none
COC(=O)CCCCCCC(=O)Nc1ccc(NC(=O)CCCC[P+](c2ccccc2)(c2ccccc2)c2ccccc2)cc1	ID4 SMM active (no result: p53 PUMA act)
Cc1ccc2nc(-c3ccc(NC(=O)CN4C(=O)c5ccccc5C4=O)cc3)sc2c1	none
OC(c1ccccc1)c1nc2ccccc2n1CCOc1ccccc1 (stereo unspecified)	none
O=C(CC1CC1)Nc1ccc2c(c1)[C@@H]1C[C@H](CC(=O)N3CCc4ccccc4C3)O[C@H](CO)[C@@H]1O2	none (no result: p53 PUMA act)
Cc1cccc(-c2noc(CN(C(C)C)S(=O)(=O)c3ccc([N+](=O)[O-])cc3)n2)c1	none
CNC[C@@H]1Oc2ccc(NC(=O)Nc3c(C)noc3C)cc2CC(=O)N([C@H](C)CO)C[C@H]1C	ID4 SMM active
CNC[C@@H]1Oc2ccc(NC(=O)c3ccncc3)cc2CC(=O)N([C@@H](C)CO)C[C@H]1C	ID4 SMM active
COc1ccc(Cl)cc1NC(=O)COc1ccccc1OC	p53 PUMA act 99.4
CNC[C@H]1Oc2ccc(NC(=O)Nc3ccccc3)cc2CC(=O)N([C@H](C)CO)C[C@@H]1C	none
C[C@@H]1CN([C@H](C)CO)C(=O)c2cc(C3=CCCCC3)cnc2O[C@H]1CN(C)Cc1ccc(C(=O)O)cc1	ID4 SMM active
C[C@@H]1O[C@@H](Oc2ccc3c(=O)c(-c4ccc(O)cc4)coc3c2)[C@H](O)[C@H](O)[C@H]1O	none
O=c1cc(-c2ccccc2)oc2cc(O)ccc12	p53 PUMA act 76.5
CCOC(=O)/C=C/c1ccccc1OC	none (no result: p53 PUMA act)
CCOc1ccc(NC(=O)CSc2nc3nc(C)cc(C)n3n2)cc1	none
COC(=O)c1ccccc1NC(=O)COc1ccc(C(C)(C)C)cc1Br	none
O=C(C[C@H]1C[C@H]2c3cc(NC(=O)c4cccnc4)ccc3O[C@H]2[C@H](CO)O1)NCCN1CCCCC1	none
CC1(O)C(O)C(CO)OC1n1cnc2c(NC3CCCC3)nc(Cl)nc21 (stereo unspecified)	none
COc1ccc(OC)c(Nc2ncnc3c2cnn3-c2ccccc2)c1	p53 PUMA act inconclusive
COc1ccc(CN(C)C[C@@H]2Oc3ccc(NC(=O)CCC(F)(F)F)cc3C(=O)N([C@H](C)CO)C[C@H]2C)cc1	none
CC(C)OC(=O)CSc1nc2c(cc1C#N)CCCCC2	p53 PUMA act 98.1
COC(=O)c1c(O)cc(C)cc1Oc1c(O)cc(OC)cc1CO	none
Cc1noc(C)c1NC(=O)Nc1ccc2c(c1)CC(=O)N([C@H](C)CO)C[C@@H](C)[C@H](CN(C)C(=O)Nc1ccc(F)cc1)O2	none (no result: ID4 SMM)
COCCNc1ncnc2c1cnn2-c1cccc(C)c1	p53 PUMA act 101.5
CC(C)(C)c1ccc(S(=O)(=O)CC(O)CSc2nc3c(cc2C#N)CCCC3)cc1 (stereo unspecified)	none
CNC[C@H]1Oc2c(NS(=O)(=O)c3cccs3)cccc2C(=O)N([C@@H](C)CO)C[C@H]1C	none

Compound activity: PubChem BioAssay, Broad Institute
